SMILES strings stand for the structures. Calls of active or inactive are those of the source.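 How the source made its calls, unless noted: active means NADPH fluorescence slope more negative than the mean of all samples by about 3 SD, 99.7% confidence; inactive means the rest.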

Test [1] in a line: inhibitors of E-selectin induction by TNFa, primary screen, imaging, HUVEC, immunofluorescence, MLSMR starter and 10KST1 sets (AID 487;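 active means visually confirmed hit in the image check and inhibition above 20%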;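 on inhibition: signal is fraction of cell area covered by stained E-selectin grains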;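 on nuclei count: 100% = median nuclei count of all wells on the same plate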). Conditions: HUVEC TNFalpha-induced E-selectin immunofluorescence imaging, at 2 µM; inhibition: stronger effect = higher value; nuclei count: measured here: cell number, toxicity.
Test [2] can be described thus: DUSP6 inhibitors restoring Erk phosphorylation by chemical complementation, primary imaging in DUSP6-transfected HeLa (AID 609;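 active means compounds giving at least 50% inhibition in the cell-based MKP-3 phosphatase rescue imaging test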;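 on inhibition: phospho-Erk level distribution per well compared with pooled transfected vehicle control wells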). Conditions: HeLa MKP-3 transfected, phospho-Erk imaging KS statistic, at 10 µM, cells stimulated with TPA for 15 min.
Test [3] has as its target Dual specificity protein phosphatase 6 (Homo sapiens) (UniProt Q16828). The description is as above. Conditions: HeLa MKP-3 transfected, phospho-Erk imaging KS statistic; at 10 µM; stronger effect = higher value; cells stimulated with TPA for 15 min.
In test [4] the target is Voltage-gated potassium channel subunit beta-2 (Rattus norvegicus) (UniProt P62483). The test can be described thus: KvBeta enzyme negative modulators, primary screen, biochemical, NADPH fluorescence (AID 622;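 active means fluorescence slope higher than the sample average by over 3 SD, cut at about -0.22 in these data, passing the limit was not always enough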;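 further: slope of raw intensity against log time taken from 70 to 1610 s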). The conditions noted are these: recombinant KvBeta, 4-cyanobenzaldehyde reduction, at 10 µM, stronger effect = higher value.
Sequence of Voltage-gated potassium channel subunit beta-2 (Rattus norvegicus) (P62483 whole entry, looked up): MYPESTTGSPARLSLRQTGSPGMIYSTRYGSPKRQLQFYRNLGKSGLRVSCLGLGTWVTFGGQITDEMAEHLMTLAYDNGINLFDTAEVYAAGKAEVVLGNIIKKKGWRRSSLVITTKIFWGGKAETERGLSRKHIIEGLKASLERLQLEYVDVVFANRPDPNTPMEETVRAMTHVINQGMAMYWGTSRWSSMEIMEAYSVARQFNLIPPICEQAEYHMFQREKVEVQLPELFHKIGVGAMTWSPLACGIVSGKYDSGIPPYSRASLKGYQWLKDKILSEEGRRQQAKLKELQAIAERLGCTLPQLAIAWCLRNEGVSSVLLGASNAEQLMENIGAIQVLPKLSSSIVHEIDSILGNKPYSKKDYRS
Test [5] has the same target. Kind of test: KvBeta positive modulators, primary screen, biochemical, NADPH fluorescence (AID 623).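 Further: fluorescence intensity change per second fitted from 20 to 320 s.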 Conditions: Recombinant KvBeta, NADPH fluorescence decrease slope, 10 min; at 10 µM; stronger effect = lower value.
The target of test [6] is Muscarinic acetylcholine receptor M4 (Homo sapiens) (UniProt P08173). The test can be described thus: compounds altering M4/GIRK thallium flux, either direction, primary screen, M4 allosteric agonist project, cell-based, HEK293 M4/GIRK, BTC-AM (AID 625;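 active means fluorescence slope after compound addition differing from the mean of all tested samples at 99.7% confidence, mostly higher but some lower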;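 further: thallium influx through GIRK channels coupled to M4 in HEK293 cells with BTC-AM dye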). Conditions: at 10 µM, actives lie on both sides.
Sequence of Muscarinic acetylcholine receptor M4 (Homo sapiens) (P08173 whole entry, looked up): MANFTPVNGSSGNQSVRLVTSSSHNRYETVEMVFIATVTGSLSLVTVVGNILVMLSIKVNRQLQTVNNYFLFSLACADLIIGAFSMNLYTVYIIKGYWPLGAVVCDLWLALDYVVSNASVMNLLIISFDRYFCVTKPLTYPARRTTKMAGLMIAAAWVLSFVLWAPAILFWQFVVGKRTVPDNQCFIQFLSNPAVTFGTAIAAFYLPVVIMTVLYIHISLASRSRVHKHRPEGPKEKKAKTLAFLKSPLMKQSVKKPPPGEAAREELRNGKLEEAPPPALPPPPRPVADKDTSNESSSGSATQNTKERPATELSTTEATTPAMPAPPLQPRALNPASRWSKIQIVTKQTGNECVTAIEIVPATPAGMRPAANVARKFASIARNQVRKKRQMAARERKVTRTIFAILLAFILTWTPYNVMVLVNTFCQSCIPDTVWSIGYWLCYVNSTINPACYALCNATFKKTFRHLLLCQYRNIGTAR
Test [7] in a line: inhibitors of larval lipid processing in zebrafish, primary screen, whole organism, PED6 fluorescence, gall bladder and intestine (AID 686;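 active means a full or partial loss of lipid-probe fluorescence in the fish gall bladder, intestine or both, judged by eye; inactive means no fluorescence loss, or compound toxic to the fish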;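 further: larvae 5 to 7 days old with five fish per well; signal comes from phospholipase A2 cleavage of quenched PED6 carried via bile; overnight exposure to compound and PED6 before scoring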). Conditions: Zebrafish larvae PED6 lipid processing, fluorescence scoring; screened at 20 µM (by protocol).
The nature of test [8]: inhibitors of Chlamydomonas gravitaxis, primary screen, whole organism, Chlamydomonas reinhardtii, WT vs cilia-less mutant, absorbance, 96-well (AID 463189;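 active means inhibition at or above 50% relative to wild type and mutant plate controls; inactive means inhibition below 50%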;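 further: 0% = wild type cc124 cells in DMSO and 100% = ciliumless bld1 mutant cells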). Conditions: OD600 absorbance, 2 days, at 10 µM, stronger effect = higher value.
The mark [9] stands for this setting: measured here: cell density z-score.
Where [10] appears, read: measured here: nuclear c-Myc green intensity z-score.
Setting [11] is: measured here: nuclear pErk red intensity z-score, stronger effect = higher value.

Sequence of Dual specificity protein phosphatase 6 (Homo sapiens) (Q16828 whole entry, looked up): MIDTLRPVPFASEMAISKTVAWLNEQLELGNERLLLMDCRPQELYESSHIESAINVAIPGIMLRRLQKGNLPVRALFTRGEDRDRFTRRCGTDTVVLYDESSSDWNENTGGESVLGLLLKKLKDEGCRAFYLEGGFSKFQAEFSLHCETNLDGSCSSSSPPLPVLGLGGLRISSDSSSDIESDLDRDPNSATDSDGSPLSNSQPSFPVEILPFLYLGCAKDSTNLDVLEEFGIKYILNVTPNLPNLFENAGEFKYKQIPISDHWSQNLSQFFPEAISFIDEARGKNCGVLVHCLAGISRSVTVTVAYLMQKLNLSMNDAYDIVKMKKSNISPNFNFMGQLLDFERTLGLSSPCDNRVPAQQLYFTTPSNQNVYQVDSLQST

Take `C=CCNc1nc(C2(C)CC3(CC(C)(C)OC3=O)C(=O)O2)cs1` (centres undefined): the inhibition (commonly the change of the read-out against control, counted positive when it falls) in test [1] was -142% (inactive); in test [3], -2.07% (inactive); in test [8], 6.21% (inactive). Besides, the nuclei count in test [1] amounted to 155%. Moreover, the values for the z-score in test [2] (setting [9]), in test [2] (setting [10]) and in test [2] (setting [11]) were 0.249, -0.125 and -1.68, respectively. For the same molecule, the fluorescence slope in test [4] is -0.315 (inactive); in test [6], 0.0082 (inactive). For the same molecule, the NADPH fluorescence slope in test [5] is -1.4e-05 (inactive). Further, the molecule was called inactive in test [7].

As for `CC1(c2cnc(Nc3ccccc3)s2)CCC(=O)O1` (centres undefined), the values for the inhibition in test [1], in test [3] and in test [8] were -192% (inactive), 24.7% (inactive) and 9.89% (inactive), respectively. The molecule further came in with a nuclei count in test [1] of 138%. Moreover, the values for the z-score in test [2] (setting [9]), in test [2] (setting [10]) and in test [2] (setting [11]) were 0.619, -0.905 and -1.23, respectively. The results for the fluorescence slope in test [4] and in test [6] were -0.359 (inactive) and 0.00609 (inactive), respectively. The NADPH fluorescence slope in test [5] is 1.9e-06 (inactive). Moreover, the outcome in test [7] is “active; weak signal in gallbladder only”.

As to `Cc1cccc(OCC(=O)NCC(=O)n2nc(C)cc2C)c1`, the inhibition in test [1] is -106% (inactive); in test [3], -7.79% (inactive); in test [8] it was 16.2% (inactive). Moreover, the nuclei count in test [1] amounted to 146%. The z-score in test [2] (setting [9]) is -0.336; in test [2] (setting [10]), 0.0922; in test [2] (setting [11]) it was 0.78. Further, the fluorescence slope was -0.413 (inactive) in test [4] and 0.00436 (inactive) in test [6]. For the same molecule, the NADPH fluorescence slope in test [5] is -9.5e-06 (inactive). For the same molecule, the call in test [7] was inactive.

Turning to `Cc1c(C(=O)O)sc(=S)n1-c1ccccc1`, the inhibition was -33.5% (inactive) in test [1], 20.8% (inactive) in test [3] and 12.3% (inactive) in test [8]. In test [1], this molecule came in with a nuclei count of 141%. For the same molecule, the z-score in test [2] (setting [9]) was 0.701; in test [2] (setting [10]), -0.0654; in test [2] (setting [11]) it was 0.165. In addition, the fluorescence slope in test [4] was -0.372 (inactive); in test [6], 0.0076 (inactive). Moreover, the NADPH fluorescence slope in test [5] is -3.1e-05 (inactive). Further, the outcome in test [7] was inactive.

As for `c1ccc2c(c1)nc(CN1CCOCC1)n1c3ccccc3nc21`, the inhibition in test [1] is -88% (inactive); in test [3] it was -3.98% (inactive); in test [8] it was -4.79% (inactive). In test [1], this molecule gave a nuclei count of 174%. Besides, the z-score in test [2] (setting [9]) was -0.838; in test [2] (setting [10]) it was -0.224; in test [2] (setting [11]), 1.09. Besides, the figures for the fluorescence slope in test [4] and in test [6] were -0.309 (inactive) and 0.00659 (inactive), respectively. In addition, the NADPH fluorescence slope in test [5] is -2.8e-05 (inactive). The molecule was classed as inactive in test [7].

As for `CCC1=Nc2ccccc2NC2=C1C(=O)CCC2`, the values for the inhibition in test [1], in test [3] and in test [8] were -65.4% (inactive), 3.66% (inactive) and 23.6% (inactive), respectively. The molecule also displayed a nuclei count in test [1] of 87.8%. In addition, the z-score in test [2] (setting [9]) is -1.25; in test [2] (setting [10]) it was 0.203; in test [2] (setting [11]), -0.00909. The fluorescence slope in test [4] is -0.427 (inactive); in test [6] it was 0.00568 (inactive). Further, in test [5], the NADPH fluorescence slope was -3.7e-05 (inactive). For the same molecule, the outcome in test [7] was inactive.

Turning to `CCCCOc1ccccc1P(=O)(O)CP(=O)(c1ccccc1)c1ccccc1`, the inhibition in test [1] was -205% (inactive); in test [3], -5.89% (inactive); in test [8], 2.4% (inactive). Further, the nuclei count in test [1] came out at 192%. Moreover, the values for the z-score in test [2] (setting [9]), in test [2] (setting [10]) and in test [2] (setting [11]) were -0.204, -0.49 and 0.473, respectively. Besides, the fluorescence slope in test [4] is -0.436 (inactive); in test [6] it was 0.00473 (inactive). Moreover, in test [5], the NADPH fluorescence slope is -3e-05 (inactive). For the same molecule, the result in test [7] was inactive.

Consider `Cc1cc(C)n(C(=O)CNC(=O)c2cccs2)n1`, for which the inhibition in test [1] is -109% (inactive); in test [3] it was 7.48% (inactive); in test [8], 16.6% (inactive). Also, in test [1], the nuclei count came out at 182%. The z-score is 0.591 in test [2] (setting [9]), -1.67 in test [2] (setting [10]) and -0.663 in test [2] (setting [11]). Moreover, the fluorescence slope in test [4] is -0.404 (inactive); in test [6], 0.00505 (inactive). In test [5], the NADPH fluorescence slope was -3.1e-05 (inactive). Moreover, in test [7], the outcome was inactive.

Regarding `O=C(CCN1CCc2ccccc2CC1)c1ccc2c(c1)OCCO2`, the values for the inhibition in test [1], in test [3] and in test [8] were -194% (inactive), 9.39% (inactive) and 40.1% (inactive), respectively. In test [1], this molecule displayed a nuclei count of 154%. Moreover, the z-score worked out at 1.21 in test [2] (setting [9]), 0.758 in test [2] (setting [10]) and 0.122 in test [2] (setting [11]). The fluorescence slope in test [4] is -0.406 (inactive); in test [6], 0.00461 (inactive). The NADPH fluorescence slope in test [5] was -5.2e-05 (inactive). Also, in test [7], the outcome was inactive.

On to `Cc1cc(N/C=C/C(=O)c2cccc3ccccc23)no1`, for which the inhibition in test [1] is -51% (inactive); in test [3] it was 13.2% (inactive); in test [8], -11.1% (inactive). This molecule also showed a nuclei count in test [1] of 95.6%. Moreover, the figures for the z-score in test [2] (setting [9]), in test [2] (setting [10]) and in test [2] (setting [11]) were -0.324, 0.59 and -0.55, respectively. Further, the fluorescence slope was -0.396 (inactive) in test [4] and 0.00616 (inactive) in test [6]. Further, the NADPH fluorescence slope in test [5] is -2.3e-06 (inactive). Also, the outcome in test [7] was inactive.

For the molecule `COC(=O)C1C(=O)NCC1c1ccccc1` (centres undefined), the inhibition in test [1] was 1.3% (inactive); in test [3], 49.5% (inactive); in test [8] it was 31.4% (inactive). Moreover, the nuclei count in test [1] was 81.1%. In addition, the z-score is 5.99 in test [2] (setting [9]), -1.76 in test [2] (setting [10]) and -1.15 in test [2] (setting [11]). Further, the fluorescence slope is -0.482 (inactive) in test [4] and 0.00479 (inactive) in test [6]. For the same molecule, the NADPH fluorescence slope in test [5] is -4e-05 (inactive). In addition, the result in test [7] was inactive.

For the molecule `C=C(Br)CN1CCN(CC(=C)Br)CC1`, the values for the inhibition in test [1], in test [3] and in test [8] were -179% (inactive), 17% (inactive) and 5.24% (inactive), respectively. In addition, the nuclei count in test [1] is 175%. Further, the z-score in test [2] (setting [9]) is 2.33; in test [2] (setting [10]), -0.834; in test [2] (setting [11]) it was -0.983. The fluorescence slope in test [4] is -0.428 (inactive); in test [6], 0.00828 (inactive). In addition, the NADPH fluorescence slope in test [5] is -2.9e-05 (inactive). For the same molecule, in test [7], the molecule was called inactive.

For `CN(CCOC(=O)c1cccc(Br)c1)C(C)(C)C`, the inhibition is -47% (inactive) in test [1], 7.48% (inactive) in test [3] and 30.2% (inactive) in test [8]. This molecule also showed a nuclei count in test [1] of 134%. Moreover, the z-score was -0.456 in test [2] (setting [9]), 0.868 in test [2] (setting [10]) and 2.16 in test [2] (setting [11]). Besides, the fluorescence slope was -0.405 (inactive) in test [4] and 0.00522 (inactive) in test [6]. Moreover, the NADPH fluorescence slope in test [5] was -4e-05 (inactive). In addition, in test [7], the call was inactive.

As for `NC(=O)c1ccccc1OCCOCCOCCOc1ccccc1C(N)=O`, the inhibition in test [1] was -40% (inactive); in test [3], 3.66% (inactive); in test [8] it was 21.6% (inactive). Further, in test [1], the nuclei count came to 141%. Further, the z-score in test [2] (setting [9]) is 0.988; in test [2] (setting [10]) it was 0.573; in test [2] (setting [11]), -0.494. For the same molecule, the fluorescence slope in test [4] was -0.379 (inactive); in test [6] it was 0.00555 (inactive). Moreover, in test [5], the NADPH fluorescence slope is -3.2e-05 (inactive). For the same molecule, the call in test [7] was inactive.

The record behind these values is PubChem BioAssay.
